# Reference: PubChem BioAssay AID1159580 (chemical genetic matrix, 2015)
# In all, about 5,500 compounds went through this assay and about 2,000 (36%) were called active. Not shown: some 18% with an inconclusive outcome. Some of the results follow. A number with no mark means an inactive call. No stated cut-off is given here; in the data, active means normalized growth mostly below about 0.91 (no sharp cut-off); inconclusive means no clear call, values can overlap the other calls; inactive means mostly above about 0.92.
# Assay: chemical genetic growth profiling, strain panel (AID 1159580);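 further: tested at 20 µM; growth read once vehicle control cultures reached saturation at 30 °C; 1 = growth at the plate median or of vehicle wells; lower values mean less growth of the strain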
# Settings: growth OD
smiles,measurement,setting,value
COc1ccc(C(=O)c2ccccc2)c(O)c1,normalized growth,"S. cerevisiae deletion strains, locus YJR075W, strain HOC1, active compounds read low",0.848 (active)
same,normalized growth,"S. cerevisiae deletion strains, locus YKL009W, strain mrt4, active compounds read low",0.835 (active)
same,normalized growth,"S. cerevisiae deletion strains, locus YKL068W, active compounds read low",0.91 (active)
same,normalized growth,"S. cerevisiae deletion strains, locus YKL085W, strain MDH1 (second series), active compounds read low",0.895 (active)
same,normalized growth,"S. cerevisiae deletion strains, locus YKL085W, strain MDH1, active compounds read low",0.895 (active)
same,normalized growth,"S. cerevisiae deletion strains, locus YKL160W, strain elf1, active compounds read low",0.764 (active)
same,normalized growth,"S. cerevisiae deletion strains, locus YKL190W, strain CNB1, active compounds read low",0.913 (active)
same,normalized growth,"S. cerevisiae deletion strains, locus YKR001C, strain vps1, active compounds read low",0.553 (active)
same,normalized growth,"S. cerevisiae deletion strains, locus YKR026C, strain gcn3, active compounds read low",0.804 (active)
same,normalized growth,"S. cerevisiae deletion strains, locus YKR091W, strain srl3, active compounds read low",0.874 (active)
same,normalized growth,"S. cerevisiae deletion strains, locus YLL001W, strain dnm1, active compounds read low",0.734 (active)
same,normalized growth,"S. cerevisiae deletion strains, locus YLL026W, active compounds read low",0.841 (active)
same,normalized growth,"S. cerevisiae deletion strains, locus YLL041C, strain sdh2, active compounds read low",0.861 (active)
same,normalized growth,"S. cerevisiae deletion strains, locus YLR027C, strain aat2, active compounds read low",0.807 (active)
same,normalized growth,"S. cerevisiae deletion strains, locus YLR039C, strain RIC1, active compounds read low",0.441 (active)
same,normalized growth,"S. cerevisiae deletion strains, locus YLR058C, strain SHM2, active compounds read low",0.945
same,normalized growth,"S. cerevisiae deletion strains, locus YLR102C, strain apc9, active compounds read low",0.906 (active)
same,normalized growth,"S. cerevisiae deletion strains, locus YLR113W, strain HOG1, active compounds read low",0.836 (active)
same,normalized growth,"S. cerevisiae deletion strains, locus YLR221C, strain rsa3, active compounds read low",0.74 (active)
same,normalized growth,"S. cerevisiae deletion strains, locus YLR258W, strain gsy2, active compounds read low",0.815 (active)
same,normalized growth,"S. cerevisiae deletion strains, locus YLR262C, strain YPT6 (second series), active compounds read low",0.408 (active)
same,normalized growth,"S. cerevisiae deletion strains, locus YLR262C, strain YPT6, active compounds read low",0.526 (active)
same,normalized growth,"S. cerevisiae deletion strains, locus YLR268W, strain sec22, active compounds read low",0.917
same,normalized growth,"S. cerevisiae deletion strains, locus YLR320W, strain mms22, active compounds read low",0.542 (active)
same,normalized growth,"S. cerevisiae deletion strains, locus YLR330W, strain CHS5, active compounds read low",0.916 (active)
same,normalized growth,"S. cerevisiae deletion strains, locus YLR342W, strain FKS1 (second series), active compounds read low",0.763 (active)
same,normalized growth,"S. cerevisiae deletion strains, locus YLR342W, strain FKS1, active compounds read low",0.815 (active)
same,normalized growth,"S. cerevisiae deletion strains, locus YLR357W, strain rsc2, active compounds read low",0.857
same,normalized growth,"S. cerevisiae deletion strains, locus YLR370C, strain arc18, active compounds read low",0.77 (active)
same,normalized growth,"S. cerevisiae deletion strains, locus YLR371W, strain rom2, active compounds read low",0.918
same,normalized growth,"S. cerevisiae deletion strains, locus YLR384C, strain iki3, active compounds read low",0.843 (active)
same,normalized growth,"S. cerevisiae deletion strains, locus YLR418C, strain cdc73, active compounds read low",0.625 (active)
same,normalized growth,"S. cerevisiae deletion strains, locus YML016C, strain PPZ1, active compounds read low",0.932
same,normalized growth,"S. cerevisiae deletion strains, locus YML032C, strain rad52, active compounds read low",0.871 (active)
same,normalized growth,"S. cerevisiae deletion strains, locus YML120C, strain ndi1, active compounds read low",0.762 (active)
same,normalized growth,"S. cerevisiae deletion strains, locus YML124C, strain tub3, active compounds read low",0.899 (active)
same,normalized growth,"S. cerevisiae deletion strains, locus YMR058W, strain fet3, active compounds read low",0.732 (active)
same,normalized growth,"S. cerevisiae deletion strains, locus YMR078C, strain ctf18, active compounds read low",0.876 (active)
same,normalized growth,"S. cerevisiae deletion strains, locus YMR125W, strain sto1, active compounds read low",0.825 (active)
same,normalized growth,"S. cerevisiae deletion strains, locus YMR129W, active compounds read low",0.856 (active)
same,normalized growth,"S. cerevisiae deletion strains, locus YMR205C, strain PFK2, active compounds read low",0.567 (active)
same,normalized growth,"S. cerevisiae deletion strains, locus YMR223W, strain ubp8, active compounds read low",0.774 (active)
same,normalized growth,"S. cerevisiae deletion strains, locus YMR231W, strain pep5, active compounds read low",0.877 (active)
same,normalized growth,"S. cerevisiae deletion strains, locus YMR263W, strain SAP30, active compounds read low",0.878 (active)
same,normalized growth,"S. cerevisiae deletion strains, locus YMR307W, strain GAS1, active compounds read low",0.62
same,normalized growth,"S. cerevisiae deletion strains, locus YNL067W, strain RPL9B, active compounds read low",0.889
same,normalized growth,"S. cerevisiae deletion strains, locus YNL071W, strain lat1, active compounds read low",0.538 (active)
same,normalized growth,"S. cerevisiae deletion strains, locus YNL128W, strain TEP1, active compounds read low",0.934
same,normalized growth,"S. cerevisiae deletion strains, locus YNL153C, strain GIM3, active compounds read low",0.937
same,normalized growth,"S. cerevisiae deletion strains, locus YNL183C, strain NPR1, active compounds read low",0.851
same,normalized growth,"S. cerevisiae deletion strains, locus YNL209W, strain ssb2, active compounds read low",0.906 (active)
same,normalized growth,"S. cerevisiae deletion strains, locus YNL233W, strain BNI4, active compounds read low",0.833 (active)
same,normalized growth,"S. cerevisiae deletion strains, locus YNL248C, strain rpa49, active compounds read low",0.639 (active)
same,normalized growth,"S. cerevisiae deletion strains, locus YNL250W, strain rad50, active compounds read low",0.915
same,normalized growth,"S. cerevisiae deletion strains, locus YNL271C, strain bni1, active compounds read low",0.882 (active)
same,normalized growth,"S. cerevisiae deletion strains, locus YNL298W, strain CLA4, active compounds read low",0.859 (active)
same,normalized growth,"S. cerevisiae deletion strains, locus YNL307C, strain MCK1, active compounds read low",0.538 (active)
same,normalized growth,"S. cerevisiae deletion strains, locus YNL322C, strain KRE1 (second series), active compounds read low",0.862 (active)
same,normalized growth,"S. cerevisiae deletion strains, locus YNL322C, strain KRE1, active compounds read low",0.93
same,normalized growth,"S. cerevisiae deletion strains, locus YNR049C, strain mso1, active compounds read low",0.838 (active)
same,normalized growth,"S. cerevisiae deletion strains, locus YNR052C, strain pop2, active compounds read low",0.923
same,normalized growth,"S. cerevisiae deletion strains, locus YOL006C, strain TOP1, active compounds read low",0.474 (active)
same,normalized growth,"S. cerevisiae deletion strains, locus YOL012C, strain htz1",1.24
same,normalized growth,"S. cerevisiae deletion strains, locus YOL147C, strain pex11, active compounds read low",0.846 (active)
same,normalized growth,"S. cerevisiae deletion strains, locus YOR001W, strain rrp6, active compounds read low",0.712 (active)
same,normalized growth,"S. cerevisiae deletion strains, locus YOR061W, strain CKA2, active compounds read low",0.936
same,normalized growth,"S. cerevisiae deletion strains, locus YOR069W, strain VPS5, active compounds read low",0.959
same,normalized growth,"S. cerevisiae deletion strains, locus YOR070C, strain gyp1, active compounds read low",0.857 (active)
same,normalized growth,"S. cerevisiae deletion strains, locus YOR080W, strain dia2, active compounds read low",0.867 (active)
same,normalized growth,"S. cerevisiae deletion strains, locus YOR083W, strain WHI5, active compounds read low",0.73 (active)
same,normalized growth,"S. cerevisiae deletion strains, locus YOR106W, strain vam3, active compounds read low",0.682 (active)
same,normalized growth,"S. cerevisiae deletion strains, locus YOR136W, strain idh2, active compounds read low",0.912 (active)
same,normalized growth,"S. cerevisiae deletion strains, locus YOR144C, strain elg1, active compounds read low",0.897 (active)
same,normalized growth,"S. cerevisiae deletion strains, locus YOR184W, strain ser1, active compounds read low",0.476 (active)
same,normalized growth,"S. cerevisiae deletion strains, locus YOR231W, strain MKK1, active compounds read low",0.878
same,normalized growth,"S. cerevisiae deletion strains, locus YOR265W, strain rbl2, active compounds read low",0.845 (active)
same,normalized growth,"S. cerevisiae deletion strains, locus YOR270C, strain vph1, active compounds read low",0.419 (active)
same,normalized growth,"S. cerevisiae deletion strains, locus YOR290C, strain snf2, active compounds read low",0.784 (active)
same,normalized growth,"S. cerevisiae deletion strains, locus YOR316C, strain cot1, active compounds read low",0.903 (active)
same,normalized growth,"S. cerevisiae deletion strains, locus YPL051W, strain arl3, active compounds read low",0.647 (active)
same,normalized growth,"S. cerevisiae deletion strains, locus YPL055C, strain LGE1, active compounds read low",0.773
same,normalized growth,"S. cerevisiae deletion strains, locus YPL078C, strain atp4, active compounds read low",0.599 (active)
same,normalized growth,"S. cerevisiae deletion strains, locus YPL106C, strain sse1, active compounds read low",0.845 (active)
same,normalized growth,"S. cerevisiae deletion strains, locus YPL240C, strain hsp82, active compounds read low",0.858 (active)
same,normalized growth,"S. cerevisiae deletion strains, locus YPL241C, strain CIN2, active compounds read low",0.94
same,normalized growth,"S. cerevisiae deletion strains, locus YPL256C, strain CLN2, active compounds read low",0.818 (active)
same,normalized growth,"S. cerevisiae deletion strains, locus YPR119W, strain clb2, active compounds read low",0.888 (active)
same,normalized growth,"S. cerevisiae deletion strains, locus YPR141C, strain kar3, active compounds read low",0.892 (active)
same,normalized growth,"S. cerevisiae deletion strains, locus YPR163C, strain tif3, active compounds read low",0.844 (active)
same,normalized growth,"S. cerevisiae deletion strains, locus YPR167C, strain met16, active compounds read low",0.898 (active)
same,normalized growth,"S. cerevisiae deletion strains, strain wtn01, active compounds read low",0.872 (active)
same,normalized growth,"S. cerevisiae strains, strain wild type, active compounds read low",0.911
